Compounds without any hit were thinned out: in the full panel of roughly 79,000, 15% have a hit. Active and inactive are the calls of the source. No stated cut-off is given here; in the data, active means growth inhibition above about 70%; inactive means the rest.
assay: NCI Yeast Anticancer Drug Screen. Data for the bub3 strain (AID 167); conditions: S. cerevisiae bub3 mutant strain, at 50.0 µM, active compounds read high
Outline: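 Readout: yeast growth inhibition, expressed relative to vehicle-only wells. The test organism is a mutant strain from a panel with lesions in DNA repair or checkpoint genes.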

| Compound | growth inhibition |
| --- | --- |
| O=C1CC[C@@H](NC(=O)Cc2ccccc2)C(=O)N1 | 2.25% (inactive) |
| O=C(CCl)Nc1cc(C(F)(F)F)ccc1Cl | 23.9% (inactive) |
| CCCCCCCCCCCCCCCCCCN(C)C | 46.7% (inactive) |
| CCN(CC)c1ccc(NC(=O)CCl)cc1 | -15.8% (inactive) |
| CCCCCCC1N(C(C#N)c2ccccc2)CCCN1C(C#N)c1ccccc1 (configuration not stated) | 2.4% (inactive) |
| COc1ccccc1/C=C(\C#N)C(=O)O | -6.65% (inactive) |
| C=C1C(=O)OC2(CCCCC)CCCCC12 (configuration not stated) | 0.5% (inactive) |
| CC(O)C1NC(=S)N(c2ccccc2)C1=O (configuration not stated) | -14.4% (inactive) |
| O=[N+]([O-])c1ccc(Cl)c(C(F)(F)F)c1 | 1.2% (inactive) |
| Oc1ccccc1C=Nc1ccc(Cl)cc1 | -21.6% (inactive) |
| O=C(O)[C@@H]1[C@@H]2C[C@@H]3[C@H](OC(=O)[C@@H]31)[C@@H]2O | -15.8% (inactive) |
| CN(C(=O)C12C3C4C5C3C1(C(=O)O)C5C42)C(C)(C)C (configuration not stated) | 28.1% (inactive) |
| O=C(O)c1ccc(/C=N/NC(=S)Nc2cccc3cccnc23)cc1 | 10.2% (inactive) |
| COC(=O)C1C(c2ccccc2)C1(C#N)C#N (configuration not stated) | -5.55% (inactive) |
| COc1ccc(CN)cc1 | 6.85% (inactive) |
| CCOc1ncc(C(O)c2ccc(C)cc2)c(OCC)n1 (configuration not stated) | 1.4% (inactive) |
| O=C(CC(=O)CC(O)(C(F)(F)F)C(F)(F)F)CC(O)(C(F)(F)F)C(F)(F)F | 55.9% (inactive) |
| Nc1ccc(C(=O)Nc2nccs2)cc1 | 14.6% (inactive) |
| Cc1cn(C2CC(C)N(CCO)O2)c(=O)[nH]c1=O (configuration not stated) | -14.9% (inactive) |
| NC(N)=N/N=C/c1c(Cl)nc2n1CCS2 | 22.4% (inactive) |
| C[S+](C)CCOC(=O)C(=[N+]=[N-])c1ccc([N+](=O)[O-])cc1 | 9.9% (inactive) |
| O=[N+]([O-])c1ccc(/C=C(/c2ccc([N+](=O)[O-])o2)S(=O)(=O)c2ccccc2)o1 | 61% (inactive) |

From PubChem BioAssay (NCI)
